According to article PMC5700166:
Substitutions are numbered along the chain they refer to.

Legend:
Test in all cases: protein-binding microarray (PBM); PBM: ~300 nM protein, 6 mM HEPES pH 7.8, 80 mM KCl, 0.5 mM EDTA, 0.5 mM EGTA, 6% glycerol, 35 ng/ul poly-dIdC, 1% milk, 1 h, room temperature; Ap Aiptasia and Nv Nematostella (sea anemones) / Co Capsaspora / Aq Amphimedon (sponge) / Dm Drosophila / Hu human; RHD is the Rel homology domain; high values mean tight binding
Details in all cases: dsDNA, one strand shown
GST-Ap-NF-kB RHD = molecular target: T1, GST-Ap-NF-kB RHD (Exaiptasia pallida (Aiptasia), UniProt A0A913YAJ5 2-422)
T1 sequence: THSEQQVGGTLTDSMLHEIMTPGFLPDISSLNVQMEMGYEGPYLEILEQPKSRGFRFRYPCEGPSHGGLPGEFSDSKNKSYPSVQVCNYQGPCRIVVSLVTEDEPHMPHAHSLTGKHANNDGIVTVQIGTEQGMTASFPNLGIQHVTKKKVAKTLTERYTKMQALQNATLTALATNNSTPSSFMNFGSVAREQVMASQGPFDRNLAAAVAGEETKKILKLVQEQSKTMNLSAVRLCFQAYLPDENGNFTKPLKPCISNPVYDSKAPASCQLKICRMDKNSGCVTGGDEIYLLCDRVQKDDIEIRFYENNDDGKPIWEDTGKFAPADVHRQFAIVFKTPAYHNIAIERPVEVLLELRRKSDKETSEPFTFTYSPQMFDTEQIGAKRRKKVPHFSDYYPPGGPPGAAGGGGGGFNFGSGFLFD

[1] = molecular target: T2, GST-Nv-NF-kB (Cys allele) (Nematostella vectensis, UniProt E5G601 2-411)
T2 sequence: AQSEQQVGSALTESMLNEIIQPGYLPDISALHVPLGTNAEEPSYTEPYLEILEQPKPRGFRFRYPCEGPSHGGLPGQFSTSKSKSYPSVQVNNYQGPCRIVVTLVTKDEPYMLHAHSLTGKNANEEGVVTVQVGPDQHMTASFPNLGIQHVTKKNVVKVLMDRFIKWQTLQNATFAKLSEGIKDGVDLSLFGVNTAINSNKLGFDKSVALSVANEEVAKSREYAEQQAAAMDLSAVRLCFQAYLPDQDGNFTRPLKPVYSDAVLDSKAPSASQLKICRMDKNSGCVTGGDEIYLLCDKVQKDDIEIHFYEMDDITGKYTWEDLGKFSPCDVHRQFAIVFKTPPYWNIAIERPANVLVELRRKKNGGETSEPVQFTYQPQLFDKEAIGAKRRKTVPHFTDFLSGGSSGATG

[2] = molecular target: T3, GST-Nv-NF-kB (Ser allele) (Nematostella vectensis, UniProt A7UNT2 2-411)
T3 sequence: T2 sequence with Q21R, C66S, S207N, E215Q, V217A, E225K, A268E, D399E

GST-Co-NF-kB = molecular target: T4, GST-Co-NF-kB (Capsaspora owczarzaki, UniProt F1ARL5 200-546)
T4 sequence: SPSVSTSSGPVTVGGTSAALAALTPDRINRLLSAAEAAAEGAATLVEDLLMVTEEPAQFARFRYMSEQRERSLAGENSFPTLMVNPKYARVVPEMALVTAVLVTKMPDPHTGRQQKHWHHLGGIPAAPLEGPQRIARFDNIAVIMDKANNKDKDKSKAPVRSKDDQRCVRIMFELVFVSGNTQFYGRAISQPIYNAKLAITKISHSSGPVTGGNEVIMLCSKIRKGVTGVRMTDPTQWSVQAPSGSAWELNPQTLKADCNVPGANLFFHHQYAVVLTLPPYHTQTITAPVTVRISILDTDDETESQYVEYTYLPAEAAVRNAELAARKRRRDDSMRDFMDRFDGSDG

GST-Dm-Relish = molecular target: T5, GST-Dm-Relish (Drosophila melanogaster, UniProt Q94527 99-473)
T5 sequence: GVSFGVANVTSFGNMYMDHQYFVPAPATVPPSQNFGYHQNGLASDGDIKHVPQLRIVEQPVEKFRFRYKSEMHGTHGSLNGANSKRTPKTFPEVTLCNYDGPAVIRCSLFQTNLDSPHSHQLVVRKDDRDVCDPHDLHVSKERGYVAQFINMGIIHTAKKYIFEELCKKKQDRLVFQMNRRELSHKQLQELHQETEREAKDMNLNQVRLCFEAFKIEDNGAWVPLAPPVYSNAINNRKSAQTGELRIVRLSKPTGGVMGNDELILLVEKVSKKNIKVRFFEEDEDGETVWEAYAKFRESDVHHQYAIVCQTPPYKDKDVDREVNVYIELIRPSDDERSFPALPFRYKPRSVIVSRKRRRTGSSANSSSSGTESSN

CCGATTAACATCAATAGTACCGATGATGTTAATCGGGTCTTGATTCGCTTGACGCTGCTG
binding signal (GST-Ap-NF-kB RHD): 1.43 z-score
binding signal [1]: 1.03 z-score
binding signal [2]: 3 z-score

CCGATTAACATCAAAGAGGAGTCTGATGTTAATCGGGTCTTGATTCGCTTGACGCTGCTG
binding signal [1]: 1.23 z-score

CCGATTAACATCACTAGGCGGGATGATGTTAATCGGGTCTTGATTCGCTTGACGCTGCTG
binding signal (GST-Ap-NF-kB RHD): 1.56 z-score
binding signal (GST-Co-NF-kB): 1.92 z-score

CCGATTAACATCAACCCCCCCCCTGATGTTAATCGGGTCTTGATTCGCTTGACGCTGCTG
binding signal (GST-Ap-NF-kB RHD): 5.71 z-score
binding signal [2]: 4.2 z-score
binding signal (GST-Co-NF-kB): 5.49 z-score
binding signal (GST-Dm-Relish): 5.26 z-score

CCGATTAACATCAGGGTATAACGTGATGTTAATCGGGTCTTGATTCGCTTGACGCTGCTG
binding signal (GST-Co-NF-kB): 1.1 z-score

CCGATTAACATCAGCTTGGGAAATGATGTTAATCGGGTCTTGATTCGCTTGACGCTGCTG
binding signal [1]: 1.84 z-score
binding signal (GST-Co-NF-kB): 2.33 z-score

CCGATTAACATCAATCAGCGGGGTGATGTTAATCGGGTCTTGATTCGCTTGACGCTGCTG
binding signal (GST-Ap-NF-kB RHD): 1.21 z-score
binding signal (GST-Co-NF-kB): 2.43 z-score

CCGATTAACATCACCCCCCCCCCTGATGTTAATCGGGTCTTGATTCGCTTGACGCTGCTG
binding signal (GST-Ap-NF-kB RHD): 5.35 z-score
binding signal (GST-Co-NF-kB): 7.37 z-score
binding signal (GST-Dm-Relish): 4.97 z-score

CCGATTAACATCACTAGGTAGTCTGATGTTAATCGGGTCTTGATTCGCTTGACGCTGCTG
binding signal [2]: 1.04 z-score

CCGATTAACATCAGCATTCCCAATGATGTTAATCGGGTCTTGATTCGCTTGACGCTGCTG
binding signal [1]: 1.29 z-score
binding signal (GST-Co-NF-kB): 1.08 z-score

CCGATTAACATCACGTGGGGCGTTGATGTTAATCGGGTCTTGATTCGCTTGACGCTGCTG
binding signal [1]: 1.36 z-score

CCGATTAACATCAGGTAATATATTGATGTTAATCGGGTCTTGATTCGCTTGACGCTGCTG
binding signal [2]: 2.14 z-score

CCGATTAACATCAGTACCTCGTATGATGTTAATCGGGTCTTGATTCGCTTGACGCTGCTG
binding signal [2]: 1.04 z-score

CCGATTAACATCAGTGGTACTTGTGATGTTAATCGGGTCTTGATTCGCTTGACGCTGCTG
binding signal [2]: 1.44 z-score
binding signal (GST-Dm-Relish): 1.25 z-score

CCGATTAACATCAATGTCGGTGGTGATGTTAATCGGGTCTTGATTCGCTTGACGCTGCTG
binding signal (GST-Co-NF-kB): 1.2 z-score

CCGATTAACATCAAGAACCTTCTTGATGTTAATCGGGTCTTGATTCGCTTGACGCTGCTG
binding signal [1]: 1.02 z-score

CCGATTAACATCACCCTACAAGTTGATGTTAATCGGGTCTTGATTCGCTTGACGCTGCTG
binding signal (GST-Co-NF-kB): 3.08 z-score

CCGATTAACATCATGGGGTGTGCTGATGTTAATCGGGTCTTGATTCGCTTGACGCTGCTG
binding signal (GST-Ap-NF-kB RHD): 1.12 z-score
binding signal (GST-Co-NF-kB): 1.28 z-score

CCGATTAACATCACCCCCCCCCATGATGTTAATCGGGTCTTGATTCGCTTGACGCTGCTG
binding signal (GST-Ap-NF-kB RHD): 4.92 z-score
binding signal [2]: 3.7 z-score
binding signal (GST-Co-NF-kB): 7.08 z-score
binding signal (GST-Dm-Relish): 5.37 z-score

CCGATTAACATCACGGTGTGGGTTGATGTTAATCGGGTCTTGATTCGCTTGACGCTGCTG
binding signal (GST-Co-NF-kB): 1.37 z-score

CCGATTAACATCACCCCATCTCGTGATGTTAATCGGGTCTTGATTCGCTTGACGCTGCTG
binding signal (GST-Ap-NF-kB RHD): 1.2 z-score
binding signal (GST-Co-NF-kB): 2.11 z-score
binding signal (GST-Dm-Relish): 1.42 z-score

CCGATTAACATCAAGTACCAGGGTGATGTTAATCGGGTCTTGATTCGCTTGACGCTGCTG
binding signal (GST-Ap-NF-kB RHD): 1.05 z-score

CCGATTAACATCACCCCGAACGCTGATGTTAATCGGGTCTTGATTCGCTTGACGCTGCTG
binding signal (GST-Ap-NF-kB RHD): 1.59 z-score
binding signal (GST-Co-NF-kB): 2.02 z-score

CCGATTAACATCAATTTTTGCCCTGATGTTAATCGGGTCTTGATTCGCTTGACGCTGCTG
binding signal (GST-Co-NF-kB): 1.72 z-score

CCGATTAACATCACTACCCCGGATGATGTTAATCGGGTCTTGATTCGCTTGACGCTGCTG
binding signal (GST-Ap-NF-kB RHD): 1.88 z-score
binding signal (GST-Co-NF-kB): 3.19 z-score

CCGATTAACATCAATTAGGTGGGTGATGTTAATCGGGTCTTGATTCGCTTGACGCTGCTG
binding signal (GST-Ap-NF-kB RHD): 1.19 z-score
binding signal (GST-Co-NF-kB): 1.13 z-score

CCGATTAACATCACCCACCGATTTGATGTTAATCGGGTCTTGATTCGCTTGACGCTGCTG
binding signal (GST-Ap-NF-kB RHD): 1.07 z-score

CCGATTAACATCACTGGGAGGGCTGATGTTAATCGGGTCTTGATTCGCTTGACGCTGCTG
binding signal (GST-Ap-NF-kB RHD): 1.08 z-score
binding signal (GST-Co-NF-kB): 1.47 z-score
